Screening results: PubChem BioAssay, National Center for Advancing Translational Sciences (NCATS)
Cycloheximide cs: Cycloheximide Counterscreen for Small Molecule Inhibitors of Shiga Toxin; max response, %; 300,000 compounds, 12% hits; cell reporter, cycloheximide protein synthesis inhibition counterscreen; in the data active = max response mostly above about 13%, no sharp cut-off; inactive = mostly below about 14%; note: read at 38.3 µM for the half of the compounds with a filed dose
Shiga inhibitor: A qHTS for Small Molecule Inhibitors of Shiga Toxin | 290,000 compounds, 9.2% hits | inhibition, % at 38.7 µM | Vero cells, Shiga toxin protein synthesis inhibition reporter; in the data active = inhibition mostly above about 28%, no sharp cut-off; inactive = mostly below about 43%
AMA1-RON2 inh: qHTS for Inhibitors of AMA1-RON; Towards Development of Antimalarial Drug Lead: Primary Screen; Plasmodium falciparum AMA1 (3D7) - RON2 peptide interaction; AlphaScreen AMA1-biotinylated RON2 peptide binding; Potency, µM (titrated, usually from 58.2 µM), hits mostly inhibitors; 360,000 compounds, 0.2% hits; note: nearly all actives have a fitted effect of over 45% in size
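AMA1 (3D7) with his tag at 25 nM final met compounds first, then biotinylated RON2 peptide at 25 nM; detection used donor plus acceptor beads, 10 µg/mL apiece, read by AlphaScreen after 30 min at room temperature.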
Pf growth 48h: Primary qHTS for delayed death inhibitors of the malarial parasite plastid, 48 hour incubation. P. falciparum luciferase growth in erythrocytes, 48 h. Potency, µM (highest dose often 28.7 µM), most hits filed as inhibitors. 310,000 compounds, 5.9% hits
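Erythrocytes infected with P. falciparum carrying an integrated firefly luciferase reporter (2% hematocrit, 0.1% parasitemia final) were exposed to compounds in RPMI 1640 with 0.5% Albumax at 37 C, 5% CO2. Growth inhibition was scored as reduced luminescence.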
SARS PLpro yeast: qHTS of Yeast-based Assay for SARS-CoV PLP. S. cerevisiae expressing SARS-CoV PLpro, growth rescue. Potency, µM (doses to about 32.9 µM), most hits filed as activators. 330,000 compounds, 0.19% hits. AID 485353, 2010; calls by dose curve; note: nearly all actives have a fitted effect of over 55% in size
Pf growth 96h: Primary qHTS for delayed death inhibitors of the malarial parasite plastid, 96 hour incubation; P. falciparum luciferase reporter growth, 96 h; Potency, µM (series often up to 28.7 µM), actives largely listed as inhibitors; 320,000 compounds, 6.9% hits; AID 504834, 2011
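Two-generation exposure (96 h) targets delayed-death phenotype. Reporter parasites carrying integrated firefly luciferase, in red cells at 2% hematocrit and 0.05% parasitemia final, kept at 37 C, 5% CO2; luminescence loss indicates inhibition.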
Each line names hits and unclear results; the compound was inactive in the other large screens. Rows were chosen to be rich in hits. Some 19% of all compounds tested hit in one or more screens of this group. Unless noted, calls come from the whole dose curve; as a rule, active = well fitted curve in the direction sought with a large enough effect; inconclusive = small, poorly fitted or top-dose-only effect, or another doubt; inactive = no such curve, though single readings can be large; an effect the other way counts as inactive or inconclusive.

COC(=O)C1(c2ccccc2)NC(c2ccc(O)cc2)C2C(=O)N(c3ccc4c(c3)OCO4)C(=O)C21 (stereo not drawn)	Pf growth 48h inconclusive, Pf growth 96h inconclusive
COc1ccc(CC(=O)OCC(=O)c2c(N)n(C)c(=O)n(C)c2=O)cc1OC	Pf growth 48h inconclusive, Pf growth 96h inconclusive (no result: Cycloheximide cs, Shiga inhibitor)
COC(=O)[C@H](CC(C)C)NC(=O)Nc1ccccc1F	none
O=C(NCCCN1CCCC1=O)c1ccc(Cl)c(Cl)c1	none
O=C(NCCN1CCOCC1)Nc1ccc(Cl)cc1	Cycloheximide cs 13, Pf growth 96h 4.7µM
CCc1noc(C)c1C(=O)Nc1nc(-c2ccc(F)cc2)c(C)s1	Pf growth 96h inconclusive
CCn1c(COc2ccccc2C)nnc1SCC(=O)OC	Pf growth 96h inconclusive
Cc1cc(S(=O)(=O)NCc2ccncc2)c(C)cc1Br	Pf growth 96h inconclusive
COc1cc(/C=N/NC(=O)c2cc(-c3cccn3C)n[nH]2)cc(OC)c1OC	Pf growth 48h 6.57µM
O=[N+]([O-])c1ccc(NN=Cc2ccccc2O)nc1	none (no result: Cycloheximide cs, Shiga inhibitor, Pf growth 48h, SARS PLpro yeast, Pf growth 96h)
COc1ccccc1C(=O)NC(=S)Nc1ccc(NC(=O)c2ccco2)cc1	Pf growth 48h inconclusive, Pf growth 96h 5.22µM
OCCSc1nc(-c2cccnc2)nc2ccccc12	none
Clc1ccc(-n2ncc3c(NCc4cccnc4)ncnc32)cc1Cl	Cycloheximide cs 34.3
C/C(=N\NC(=O)c1nn(C)c(C)c1Br)c1ccc(NC(=O)c2ccccc2F)cc1	Cycloheximide cs 18.0, Shiga inhibitor active
Cc1cc(=O)oc2cc(OCCc3ccccc3)ccc12	Cycloheximide cs 42, Shiga inhibitor 83
Cc1c(O)cccc1C(=O)N[C@@H](CSc1ccccc1)[C@H](O)CN1C[C@H]2CCCC[C@H]2C[C@H]1C(=O)NC(C)(C)C	Pf growth 48h 6.6µM, Pf growth 96h inconclusive
CCOCCCNC(=O)c1ccc(OC)cc1	Cycloheximide cs 21 (no result: Pf growth 96h)
O=C(c1cc2ccccc2oc1=O)N(Cc1cccs1)C1CCS(=O)(=O)C1 (stereo not drawn)	Cycloheximide cs 47, Shiga inhibitor 144 (no result: Pf growth 96h)
COc1cccc2c1C(=O)c1c(O)c3c(c(O)c1C2=O)C[C@@](O)(C(=O)CO)C[C@@H]3O[C@H]1C[C@H](N)[C@@H](O)[C@H](C)O1	none (no result: Cycloheximide cs, Shiga inhibitor, Pf growth 48h, SARS PLpro yeast, Pf growth 96h)
COC(=O)[C@H](CC(C)C)NC(=O)NC1CCCc2ccccc21 (stereo partly drawn)	Pf growth 96h inconclusive
COc1ccc(-c2csc(N(CCc3ccccc3)C(=O)COc3ccccc3)n2)cc1	Pf growth 48h inconclusive
Cc1ccc(C[C@@H](NS(=O)(=O)c2ccc(C(=O)O)cc2)C(=O)O)cc1	none (no result: AMA1-RON2 inh)
CCN(CC)C(=O)Oc1ccc2c(=O)c(-c3ccccc3)coc2c1	Cycloheximide cs 50, Shiga inhibitor 85 (no result: Pf growth 96h)
CC(=O)NC(c1cccs1)c1cc(F)c2cccnc2c1O (stereo not drawn)	Pf growth 48h 2.9µM, Pf growth 96h 4.7µM (no result: Cycloheximide cs, Shiga inhibitor, AMA1-RON2 inh)
O=C(CCOc1ccccc1)Nc1ccccc1[N+](=O)[O-]	Cycloheximide cs 27
O=C(NCCN1CCCC1)c1ccc(Cl)cc1	none
COc1ccc(CNS(=O)(=O)c2ccc3c(c2)CC(C)N3C(=O)C2CC2)cc1 (stereo not drawn)	Pf growth 96h inconclusive
CCC(C)NC(=O)CCNS(=O)(=O)c1ccc(Br)cc1 (stereo not drawn)	Pf growth 96h 7.38µM
COCCNC(=O)c1c(C)cc(C)cc1C	none
Cn1c(Cn2cnc([N+](=O)[O-])n2)nnc1SCC(=O)Nc1ccccc1	Pf growth 96h 2.94µM
C/C(=C\c1csc(C)n1)[C@@H]1C[C@@H]2O[C@]2(C)CCC[C@H](C)[C@H](O)[C@@H](C)C(=O)C(C)(C)[C@@H](O)CC(=O)O1	Pf growth 48h 0.0013µM, Pf growth 96h inconclusive (no result: Cycloheximide cs, Shiga inhibitor, AMA1-RON2 inh, SARS PLpro yeast)
COc1ccccc1N=CC1=C(O)CC(c2ccccc2)CC1=O (stereo not drawn)	Pf growth 96h 13µM
CCn1cc([N+](=O)[O-])c(C(=O)Nc2nc3ccc(OC)cc3s2)n1	Cycloheximide cs 15
CCSc1nnc(-c2cc(Br)ccc2N)c(=O)[nH]1	none
COc1ccccc1N1CCNCC1	none
O=C(NC1CCCC1)C(c1cccs1)N(C(=O)c1csnn1)c1ccccc1F (stereo not drawn)	Pf growth 96h inconclusive
CN1C(=O)C(CC(=O)NCC2CCCCC2)SC1=Nc1ccccc1 (stereo not drawn)	none
O=C(O)c1cc(NCc2ccccc2)ccc1N1CCOCC1	none (no result: Pf growth 48h)
CN(C)c1ccc(NC(=O)CSc2nc(N)c(C(=O)Nc3ccc(N(C)C)cc3)s2)cc1	Cycloheximide cs 30.7, AMA1-RON2 inh inconclusive, Pf growth 48h inconclusive, Pf growth 96h inconclusive
CSc1ncccc1C(=O)OCc1ccc([N+](=O)[O-])cc1	Pf growth 96h inconclusive
COCCCNC(=O)c1ccc(Cn2c(=O)c3ccccc3n(Cc3ccccc3C)c2=O)cc1	none (no result: Pf growth 48h)
NC(=O)C1CCN(c2nc(-c3ccccc3Cl)cs2)CC1	Pf growth 48h inconclusive (no result: Cycloheximide cs, Shiga inhibitor, AMA1-RON2 inh, SARS PLpro yeast)
O=[N+]([O-])c1ccccc1OCc1nc(-c2cccs2)no1	Cycloheximide cs 61, Shiga inhibitor 179
Cc1sc2ncn(CC(=O)NCC3COc4ccccc4O3)c(=O)c2c1S(=O)(=O)N1CCCCC1 (stereo not drawn)	none
CCOC(=O)c1sc(NC(=O)c2ccc(S(=O)(=O)N3CCOCC3)cc2)cc1C	Pf growth 48h inconclusive, Pf growth 96h 5.9µM
COc1cccc(NC(=O)c2ccc3c(c2)OCO3)c1	Cycloheximide cs 32, Shiga inhibitor 63, Pf growth 96h 9.3µM
CCOc1ccc(NC(=O)CSc2nnc(Cn3cnc4ccccc43)n2C)cc1	Pf growth 96h 2.33µM
CC(=O)c1ccc(NC(=O)CSc2ccc(-c3sc(C)nc3C)nn2)cc1	Cycloheximide cs 13, Pf growth 48h inconclusive, Pf growth 96h inconclusive
Cc1cc(OCCN2CCOCC2)ccc1C(C)C	Cycloheximide cs 48.4, Shiga inhibitor 59.7
CCOc1ccc(Br)cc1C(=O)N/N=C/c1cccc(C)n1	none
C[C@@H]1CC2C3CCC4=CC(=O)C=C[C@]4(C)[C@@]3(F)[C@@H](O)C[C@]2(C)[C@@]1(O)C(=O)COC(=O)c1cccc(S(=O)(=O)O)c1 (stereo partly drawn)	none (no result: Cycloheximide cs, Shiga inhibitor, AMA1-RON2 inh, SARS PLpro yeast)
